Structures are written as SMILES. Records with an inconclusive call do not appear. Activity calls are given as the source filed them. Calls follow the shape of the dose curve; as a rule, active = well fitted cell-killing curve with a large enough effect; inconclusive = small, poorly fitted or top-dose-only effect, or effect the other way; inactive = no such curve, though single readings can be large or run the other way.

Assay [1] is described as follows: Quantitative High-Throughput drug screen in 47 multiple myeloma cell lines against the NCATS MIPE library collection: MM1S_ATCC cell viability assay (AID 1918980). Also: nearly all actives have a fitted effect of over 45% in size. In short, it runs like this: (§1)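 qHTS format: cells plated (500/well), pin-dosed with MIPE 4.0 compounds, kept 48 h at 37 °C. Readout was CellTiter-Glo luminescence, median RLU.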
Assay [2] can be described thus: Quantitative High-Throughput drug screen in 47 multiple myeloma cell lines against the NCATS MIPE library collection: KMS28PE_JCRB cell viability assay (AID 1918983). Also: nearly all actives have a fitted effect of over 35% in size. The procedure, abridged: as §1
Assay [3] can be described thus: Quantitative High-Throughput drug screen in 47 multiple myeloma cell lines against the NCATS MIPE library collection: L363_DSMZ cell viability assay (AID 1918984). Also: nearly all actives have a fitted effect of over 40% in size. As to conditions: L363 myeloma viability, CellTiter-Glo ATP luminescence, 48 h; viability (% of control): at 45.8 µM (top of the series). The procedure, abridged:
as §1
Background: ATP-based viability assays read luminescence as a measure of living cells.

Assay [4] is described as follows: Quantitative High-Throughput drug screen in 47 multiple myeloma cell lines against the NCATS MIPE library collection: OPM1_PLB cell viability assay (AID 1918989). Also: nearly all actives have a fitted effect of over 40% in size. The procedure, abridged: as §1
A short description of assay [5]: Quantitative High-Throughput drug screen in 47 multiple myeloma cell lines against the NCATS MIPE library collection: KMS34_JCRB cell viability assay (AID 1918985). Also: nearly all actives have a fitted effect of over 40% in size. The procedure, abridged: as §1
Assay [6] is described as follows: Quantitative High-Throughput drug screen in 47 multiple myeloma cell lines against the NCATS MIPE library collection: OCIMY7_PLB cell viability assay (AID 1918987). Also: nearly all actives have a fitted effect of over 65% in size. As to conditions: OCI-MY7 myeloma viability, CellTiter-Glo ATP, 48 h; viability (% of DMSO): at 45.8 µM (top of the series). In short, it runs like this:
as §1

The nature of assay [7]: Quantitative High-Throughput drug screen in 47 multiple myeloma cell lines against the NCATS MIPE library collection: OCIMY5_PLB cell viability assay (AID 1918988). Also: nearly all actives have a fitted effect of over 65% in size. The procedure, abridged: as §1
The nature of assay [8]: Quantitative High-Throughput drug screen in 47 multiple myeloma cell lines against the NCATS MIPE library collection: MM1R_ATCC cell viability assay (AID 1918981). Also: nearly all actives have a fitted effect of over 35% in size. The procedure, abridged: as §1
Assay [9] in a line: Quantitative High-Throughput drug screen in 47 multiple myeloma cell lines against the NCATS MIPE library collection: LP1_DSMZ cell viability assay (AID 1918982). Also: nearly all actives have a fitted effect of over 35% in size. In short, it runs like this:
as §1
Potency is read from the fitted curve at half-maximal effect.

With `COc1ccc(CCN(C)CCCOc2ccc(S(=O)(=O)c3[nH]c4ccccc4c3C(C)C)cc2)cc1OC`, the Potency in assay [1] is 20.9 µM (active); in [2] it was 16.6 µM (active); in [4] it was 23.5 µM (active). Besides, in assay [3], the Potency result was “inactive”.
With `CN1N=C(N)c2cn([C@@H]3O[C@H](COP(=O)(O)O)[C@@H](O)[C@@H]3O)c3ncnc1c23`, the Potency is 1.18 µM (active) in [1]; 0.833 µM (active) in assay [5]; 2.09 µM (active) in assay [6]; 0.296 µM (active) in assay [7]; 0.469 µM (active) in assay [4].
Take `CN(C)c1ccc(-c2nc3ncc(Cl)c(N4CCN(CC(=O)Nc5nccs5)CC4)c3[nH]2)cc1`: the Potency in [8] is 3.72 µM (active); in [2], 5.26 µM (active); in [5] it was 2.96 µM (active); in [6], 1.66 µM (active); in [7], 5.26 µM (active); in [4], 1.87 µM (active). In addition, the Potency result in assay [9] and in [3] was “inactive” in each case.
For the compound `CCCCCCOC(=O)N=C(N)c1ccc(NCc2nc3cc(C(=O)N(CCC(=O)OCC)c4ccccn4)ccc3n2C)cc1`, the Potency in [8] was 20.9 µM (active); in [9] it was 14.8 µM (active); in assay [3], 13.2 µM (active); in assay [7] it was 20.9 µM (active).
For `COc1cc(Nc2nc3ccccc3nc2NS(=O)(=O)c2ccc(NC(=O)c3ccc(C)c(OC)c3)cc2)cc(OC)c1`, the Potency was 20.9 µM (active) in [1] and 4.69 µM (active) in [7].
Consider `COc1ccc2c(c1)c(C1=C(c3c[nH]c4ccccc34)C(=O)NC1=O)cn2CCCN(C)C`, for which the Potency in [8] was 23.5 µM (active); in [3] it was 13.2 µM (active); in assay [5], 14.8 µM (active); in [7], 37.2 µM (active); in assay [4] it was 23.5 µM (active). The Potency entry in [9] was “inactive”.
In the case of `CC[C@@H]([C@H](C)O)n1ncn(-c2ccc(N3CCN(c4ccc(OCC5CO[C@@](Cn6cncn6)(c6ccc(F)cc6F)C5)cc4)CC3)cc2)c1=O` (stereo partly drawn), the Potency entry in assay [1] and in [4] was “inactive” each time. Further, the Potency in assay [7] is 18.7 µM (active).
On to `CNC(=O)[C@H](Cc1ccccc1)NC(=O)[C@H](CC(C)C)[C@H](CSc1cccs1)C(=O)NO`, for which the results for the Potency in [1], in [2] and in [6] were 26.4 µM (active), 6.62 µM (active) and 14.8 µM (active), respectively. In addition, the Potency result in assay [4] was “inactive”.
With `Cc1ccc(S(=O)(=O)Nc2nc3ccccc3nc2Nc2ccc3nsnc3c2)cc1`, the Potency is 0.575 µM (active) in [1], 0.204 µM (active) in assay [3], 1.44 µM (active) in [6] and 1.15 µM (active) in assay [4].
With `CN[C@@H](C)[C@H]1[C@H](O)C[C@@]2(C)[C@@H]3CC[C@H]4C(C)(C)[C@@H](NC)CC[C@@]45C[C@@]35CC[C@]12C`, the Potency entry in assay [8], in [9], in [3], in assay [5] and in assay [4] was “inactive” each time.
In the case of `CN1CCN(c2cccc(Nc3nc4c(-c5ccc(S(C)(=O)=O)cc5)cccn4n3)c2)CC1`, the Potency in [8] was 16.6 µM (active); in [9], 14.8 µM (active); in assay [2] it was 16.6 µM (active); in [3] it was 3.32 µM (active); in assay [6] it was 0.743 µM (active); in assay [7], 4.69 µM (active). Besides, in [4], the Potency was 2.35 µM (active).
`C[C@@H](O)[C@H]1C(=O)N2C(C(=O)OCOC(=O)C(C)(C)C)=C(SC3CN(C4=NCCS4)C3)[C@H](C)[C@H]12`: the Potency in [8] was 16.6 µM (active). For the same compound, the Potency result in [9], in assay [2] and in assay [4] was “inactive” throughout.
Regarding `O=c1cc(-c2ccc(O)c(O)c2)oc2cc(O)cc(O)c12`, the Potency entry in [8] is “inactive”.
With `OC[C@H]1O[C@@H](Oc2ccc(O)cc2)[C@H](O)[C@@H](O)[C@H]1O`, the Potency entry in assay [8], in [9], in assay [3], in [5] and in assay [4] was “inactive” each time.
As for `Cc1c(C(=O)Nc2ccc(N3C[C@@H](C)O[C@@H](C)C3)nc2)cccc1-c1ccc(OC(F)(F)F)cc1`, the Potency is 14.8 µM (active) in [1], 13.2 µM (active) in assay [2], 9.35 µM (active) in assay [6] and 20.9 µM (active) in assay [7].
With `Cc1ccccc1C(=O)c1ccc(Nc2ccc(Br)cc2N)cc1Cl`, the Potency in [1] is 6.62 µM (active); in assay [2], 14.8 µM (active); in assay [6], 11.8 µM (active); in assay [7], 10.5 µM (active); in assay [4], 16.6 µM (active).
Regarding `COc1cc2c(cc1Cc1cccc(Cl)c1F)c(=O)c(C(=O)O)cn2[C@H](CO)C(C)C`, the Potency in [1] is 16.6 µM (active); in assay [5], 20.9 µM (active); in assay [6], 18.7 µM (active); in assay [7], 7.43 µM (active).
For the compound `CC(=O)OCC(=O)[C@@]1(O)CC[C@H]2[C@@H]3CCC4=CC(=O)C=C[C@]4(C)[C@@H]3[C@@H](O)C[C@@]21C`, the Potency in [1] was 0.118 µM (active); in assay [5], 0.209 µM (active). Further, the Potency result in [4] was “inactive”.
Consider `C=CC(=O)Nc1cccc(Sc2nc(Nc3ccc(N4CCN(C)CC4)cc3)ncc2Cl)c1`, for which the Potency is 18.7 µM (active) in [1] and 0.743 µM (active) in [6].
For the compound `C[C@@H](N)c1ccc(C(=O)Nc2ccnc3[nH]ccc23)cc1`, the Potency in [1] was 18.7 µM (active); in assay [3], 20.9 µM (active); in [5] it was 20.9 µM (active); in assay [6], 14.8 µM (active); in assay [7], 23.5 µM (active).
On to `Cc1cc(CS(=O)(=O)c2ccccc2)cc(OCc2ccc(CN3CCC[C@H]3CO)cc2)c1`, for which the values for the Potency in [1], in assay [3] and in assay [4] were 4.69 µM (active), 8.33 µM (active) and 20.9 µM (active), respectively. Further, the Potency entry in [5] is “inactive”.
`O=C1NC(=O)C(=Cc2ccc(-c3ccc(F)cc3O)o2)S1`: the Potency in assay [1] is 16.6 µM (active); in assay [3], 0.833 µM (active); in assay [6], 3.72 µM (active); in assay [4] it was 14.8 µM (active).

The values above are taken from PubChem BioAssay (NCATS).
